Results on 39 sequences are retold here after the OligoGym collection.
Note: reference of the scale not given here.

In one assay the target is PRKX. Kind of assay: pooled miR-30 sensor sort-seq; sequence = guide strand. As to conditions: shRNA.
For the sequence TTCCTAATCGCCTTGTTCTGTC, the sensor-assay potency score (higher = more potent) is -0.396. Still for that read-out and setting: in the case of ATTGTGTACGTGTTGCTCCTGC it was 0.0637; in that of TAATGAGGTCTTTTACATGGAA, -0.747; in that of TAGCTGAAGAGCTCGCCGCCCG, -0.771. Still for that read-out and setting: the value for TTCTCTGGCTTCAAGTCCCTGT was -0.5; that for TTGGCGAACCCAAAGTCCGTGA was -0.61; that for TTAATGAGGTCTTTTACATGGA was -0.298.

Sequence TTTCCTAATCGCCTTGTTCTGT registered a sensor-assay potency score (higher = more potent) of -0.676. On the same count and under the same terms, in the case of TCGCCTTGTTCTGTCAACCACG it was -0.962. For TCATGTTTCCTAATCGCCTTGT, the sensor-assay potency score (higher = more potent) worked out at 0.781. Still for that read-out and setting: the value for TTGGAGTGCAGGTACTCGATGG was -0.357; that for TTCATGTTTCCTAATCGCCTTG was -0.603.

The target of a further assay is PRM2. Described as above. To be noted: shRNA.
In turn, TTGCTCTTGCCCATGCAACTGC showed a sensor-assay potency score (higher = more potent) of -0.57. Take TTCGAGAGCAGTGTCTGCGCCT: the sensor-assay potency score (higher = more potent) is -0.241. Still for that read-out and setting: in the case of TAGACCTCGACGTGCTCCGGGC it was -1. Still for that read-out and setting: in the case of TATAGTGAGACTGGCCATGGGT it was -0.496; in that of TTGCCCATGCAACTGCTGCCTG, -0.795; in that of TTTCTCTTAACTTCCAGCTGGG, 0.205.

TTCCTGGTTCTGCAGCCTCTGC displayed a sensor-assay potency score (higher = more potent) of -1.75. Sequence TCGAGAGCAGTGTCTGCGCCTA returned a sensor-assay potency score (higher = more potent) of -0.978.

For the sequence TTGCGCCTTCTGCAGGAGCGAT, the sensor-assay potency score (higher = more potent) is -1.7. Same read-out and setting: the value for TGCCTGTACACCTCGTGCGAGC was -1.54. On to TTTTTCTTAATTTCCAGCTGGG, for which the sensor-assay potency score (higher = more potent) was determined as 0.485.

TTCTCTTAACTTCCAGCTGGGG gave a sensor-assay potency score (higher = more potent) of -0.773.

Another assay addresses PROC. The description is as above. As to conditions: shRNA.
In turn, TTGGTGTAAACGCCGTAGTTGT yielded a sensor-assay potency score (higher = more potent) of -1.16.

Turning to ATGTTGCTCATGACCTCGCTGC, the sensor-assay potency score (higher = more potent) is -0.588. Still for that read-out and setting: in the case of TTGTCGGTGGTGCTCTTGCTGT it was -1.32. Same read-out and setting: the value for AAGTTGAGGACGAAGGTGCGGT was -0.189. On the same count and under the same terms, the value for TTTGGTGTAAACGCCGTAGTTG was -0.456; that for TTTGCGGATCCGCAGCACCTGG was -1.65; that for TCATTGTCGGTGGTGCTCTTGC was -0.681. On to TTCTCAGACACCATGTTGCTCA, for which the sensor-assay potency score (higher = more potent) is 0.141. The same measure, in the same setting: the value for ATTGAGGAAGCTCACCTCGCGC was -1.35. For the sequence TTGCTCATGACCTCGCTGCACT, the sensor-assay potency score (higher = more potent) is -0.963.

As to TCGCTGCTGGAGAACACTGAGT, the sensor-assay potency score (higher = more potent) is -1.33. Still for that read-out and setting: the value for TGACTTTGGTGTAAACGCCGTA was -0.165.

The next assay has as its target PRODH2. The assay is described as above. To be noted: shRNA.
Turning to AAACGCTGTAGTGTTATTGAAT, the sensor-assay potency score (higher = more potent) is -0.964. In the case of TTATTGAATACATTTGAAAATA, the sensor-assay potency score (higher = more potent) is -1.75.

TGAAAATACGGTTCTCACGTTT showed a sensor-assay potency score (higher = more potent) of 0.0951.
